Consider 39 molecules from PubChem BioAssay (NCI).

The structures appear in SMILES notation. This is part of a sample that, as a whole, favours compounds with a hit. Of some 83,000 tested, about 20% had one in any assay.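 Negative percent growth values reflect cell death: -40 means 40% of the cells present at the start died, and -100 means all died.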 Active and inactive are the calls of the source. Rule for the calls: active = growth percent below 10; inactive = the rest.

The first experiment concerns MALME-3M melanoma. The experiment can be described thus: NCI-60 one-dose screen, 48 h (100 = growth as untreated, 0 = no growth, -100 = all killed). The conditions noted are these: 10 µM.
With `O=[N+]([O-])c1cccc(N=Nc2ccc(O)cc2O)c1`, the growth was 65.8% (inactive).
On the same count and under the same terms, the result for `CC(=O)/C(Cc1ccccc1)=N/O` reads 104% (inactive); that for `O=[N+]([O-])c1ccccc1N=Nc1ccc(O)cc1O`, 109% (inactive); that for `O=P(O)(O)OCC(O)CO` (stereo not drawn), 110% (inactive).
On the same count and under the same terms, then `CCCCCCCCCCC1CO1` (stereo not drawn), with 103% (inactive); and `CC(=O)OCCO`, with 93.5% (inactive).
Take `CC(=O)OCC(=O)[C@@]1(O)CC[C@H]2[C@@H]3CC[C@@H]4C[C@H](O)CC[C@]4(C)[C@H]3C(=O)C[C@@]21C`: the growth is 143% (inactive).
As to `COc1cc2c3cc1Oc1c(OC)c(OC)cc4c1C(Cc1ccc(O)c(c1)Oc1ccc(cc1)CC3N(C)CC2)N(C)CC4` (stereo not drawn), the growth is -79.3% (active).
Still for that read-out and setting: the result for `COc1cccc(/C=N/NC(=S)NC2CC3CCC2C3)c1O` (stereo not drawn) reads 35.9% (inactive).
For the molecule `O=S(=O)(Cc1ccccc1)c1ccccc1`, the growth was 106% (inactive).
Consider `COc1cc2nn(-c3ccccc3N)nc2cc1OC`, for which the growth was 103% (inactive).
Same read-out and setting: then `O=[N+]([O-])c1ccc(S(=O)(=O)NN=C2CCCCC2)cc1`, with 101% (inactive); and `CC(=O)c1ccc(N=C(C#N)C2=C(O)c3ccccc3C2=O)cc1`, with 114% (inactive); and `CC(=Nc1ccccc1)C1=C(O)C(Cc2cccc(F)c2)NC1=O` (stereo not drawn), with 39.8% (inactive).
The same measure, in the same setting: then `CCOC(=O)c1ccc(NC(=S)P(=O)(c2ccccc2)c2ccccc2)cc1`, with 108% (inactive); and `COCCOC(=O)c1ccc(C(C)C)cc1`, with 92.7% (inactive); and `CCCC(C)OCC(=O)O` (stereo not drawn), with 90.7% (inactive).
With `O=[N+]([O-])c1ccc(N=Nc2ccc(O)c3ccccc23)cc1`, the growth was 57.8% (inactive).
For the molecule `CCCCCCCCO`, the growth was 106% (inactive).
In the case of `Cn1cnc2nc(Cl)nc(Cl)c21`, the growth was 55.6% (inactive).
On the same count and under the same terms, then `OCC(O)C(O)C(O)C(O)/C=N/O` (stereo not drawn), with 110% (inactive); and `O=C(O)COCC(=O)O`, with 83.6% (inactive); and `Cc1ccc(S(=O)(=O)O)c(C)c1`, with 88.4% (inactive).
On to `NC(=S)N/N=C/c1ccc(N)cc1`, for which the growth was 104% (inactive).
In the case of `O=c1[nH]nc(SC2CCCCC2)c(=O)[nH]1`, the growth was 95.7% (inactive).
As to `CC1CC(O)C2C3(C)CCCC2(COC3=O)C12CCC1(CCOC1=O)O2` (stereo not drawn), the growth is 116% (inactive).
Still for that read-out and setting: the result for `CCOc1ccc(Br)cc1/C=N\N=C\c1cc(Br)ccc1OCC` reads 105% (inactive).
The same measure, in the same setting: the result for `S=C1CCCCCN1` reads 107% (inactive); that for `CC1CCCCN1C(=S)Nc1ccc(S(=O)(=O)N2CCCCC2)cc1` (stereo not drawn), 130% (inactive); that for `COc1cc(C2c3cc4c(cc3C3OC(=O)C2C3CO)OCO4)cc(OC)c1OC` (stereo not drawn), 50.3% (inactive).
Take `CCCCOC(=O)c1ccc(C(C)C)cc1`: the growth was 87% (inactive).
For the molecule `NCCCN`, the growth was 95.5% (inactive).
Take `O=C(O)CCCC(=O)O`: the growth was 83.8% (inactive).
Take `COc1ccc(-c2cc3c(nn2)-c2ccccc2C3=O)cc1`: the growth was -21.1% (active).

Another experiment has as its system MDA-MB-231 breast. The experiment is described as above. The conditions noted are these: 10 µM.
For `CCNc1nc2c(cnn2C)c(=O)[nH]1`, the growth was 110% (inactive).
Regarding `O=[N+]([O-])c1cccc(N=Nc2ccc(O)cc2O)c1`, the growth is 76.5% (inactive).
Same read-out and setting: the result for `CC(=O)/C(Cc1ccccc1)=N/O` reads 100% (inactive); that for `O=[N+]([O-])c1ccccc1N=Nc1ccc(O)cc1O`, 119% (inactive); that for `CCn1c(=O)n(C)c2c(=O)n(C)c(=O)n(C)c21`, 110% (inactive).
The same measure, in the same setting: the result for `O=P(O)(O)OCC(O)CO` (stereo not drawn) reads 111% (inactive).
The same measure, in the same setting: then `CCCCCCCCCCC1CO1` (stereo not drawn), with 111% (inactive).
For `CC(=O)OCCO`, the growth was 121% (inactive).
As to `CC(=O)OCC(=O)[C@@]1(O)CC[C@H]2[C@@H]3CC[C@@H]4C[C@H](O)CC[C@]4(C)[C@H]3C(=O)C[C@@]21C`, the growth was 103% (inactive).
Same read-out and setting: then `COc1cc2c3cc1Oc1c(OC)c(OC)cc4c1C(Cc1ccc(O)c(c1)Oc1ccc(cc1)CC3N(C)CC2)N(C)CC4` (stereo not drawn), with -24.1% (active); and `COc1cccc(/C=N/NC(=S)NC2CC3CCC2C3)c1O` (stereo not drawn), with 55.4% (inactive); and `O=S(=O)(Cc1ccccc1)c1ccccc1`, with 121% (inactive).
Same read-out and setting: then `COc1cc2nn(-c3ccccc3N)nc2cc1OC`, with 116% (inactive).
Take `CC1C(=O)c2ccccc2CC1C(=O)O` (stereo not drawn): the growth was 109% (inactive).
Still for that read-out and setting: then `O=[N+]([O-])c1ccc(S(=O)(=O)NN=C2CCCCC2)cc1`, with 108% (inactive); and `CC(=O)c1ccc(N=C(C#N)C2=C(O)c3ccccc3C2=O)cc1`, with 106% (inactive).
Take `CNc1nc(NC)c2cn[nH]c2n1`: the growth was 108% (inactive).
`CC(=Nc1ccccc1)C1=C(O)C(Cc2cccc(F)c2)NC1=O` (stereo not drawn): the growth was 25.9% (inactive).
Same read-out and setting: the result for `CCOC(=O)c1ccc(NC(=S)P(=O)(c2ccccc2)c2ccccc2)cc1` reads 109% (inactive).
In the case of `COCCOC(=O)c1ccc(C(C)C)cc1`, the growth was 102% (inactive).
With `CCCC(C)OCC(=O)O` (stereo not drawn), the growth is 105% (inactive).
For the molecule `O=c1[nH][nH]c(=O)c2cc([N+](=O)[O-])ccc12`, the growth was 106% (inactive).
Same read-out and setting: the result for `O=[N+]([O-])c1ccc(N=Nc2ccc(O)c3ccccc23)cc1` reads 36.8% (inactive); that for `CCCCCCCCO`, 118% (inactive); that for `Cn1cnc2nc(Cl)nc(Cl)c21`, 20.9% (inactive).
On the same count and under the same terms, the result for `OCC(O)C(O)C(O)C(O)/C=N/O` (stereo not drawn) reads 97.5% (inactive).
Take `O=C(O)COCC(=O)O`: the growth is 106% (inactive).
The same measure, in the same setting: then `Cc1ccc(S(=O)(=O)O)c(C)c1`, with 116% (inactive); and `NC(=S)N/N=C/c1ccc(N)cc1`, with 97% (inactive); and `O=c1[nH]nc(SC2CCCCC2)c(=O)[nH]1`, with 102% (inactive).
On the same count and under the same terms, the result for `CC1CC(O)C2C3(C)CCCC2(COC3=O)C12CCC1(CCOC1=O)O2` (stereo not drawn) reads 126% (inactive).
`CCOc1ccc(Br)cc1/C=N\N=C\c1cc(Br)ccc1OCC`: the growth is 108% (inactive).
Still for that read-out and setting: the result for `S=C1CCCCCN1` reads 111% (inactive).
The same measure, in the same setting: then `CC1CCCCN1C(=S)Nc1ccc(S(=O)(=O)N2CCCCC2)cc1` (stereo not drawn), with 119% (inactive).
For `COc1cc(C2c3cc4c(cc3C3OC(=O)C2C3CO)OCO4)cc(OC)c1OC` (stereo not drawn), the growth was 30.3% (inactive).
As for `CCCCOC(=O)c1ccc(C(C)C)cc1`, the growth was 109% (inactive).
On the same count and under the same terms, the result for `NCCCN` reads 106% (inactive); that for `O=C(O)CCCC(=O)O`, 106% (inactive); that for `COc1ccc(-c2cc3c(nn2)-c2ccccc2C3=O)cc1`, 59.5% (inactive).
